About 2,000 (36%) of roughly 5,500 compounds were called active. Another 18% or so got no clear call; they are omitted. Cut-off read from the data, not from the text of the source: active = normalized growth mostly below about 0.91 (no sharp cut-off); inconclusive = no clear call, values can overlap the other calls; inactive = mostly above about 0.92. The list shows a part of the results.
Experiment: chemical genetic growth profiling, strain panel (AID 1159580);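 note: tested at 20 µM; growth read once vehicle control cultures reached saturation at 30 °C; 1 = growth at the plate median or of vehicle wells; lower values mean less growth of the strain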
Conditions: S. cerevisiae deletion strains, growth OD

Measured: normalized growth

CCN(CC)C(=O)N[C@@H]1C=C2c3cccc4[nH]cc(c34)C[C@H]2N(C)C1
inactive: locus YAL040C, strain CLN3, active compounds read low 1.08 | locus YCL061C, strain MRC1 (second series), active compounds read low 1 | locus YDR363W, strain ESC2, active compounds read low 0.989 | locus YER002W, strain NOP16, active compounds read low 1 | locus YGR078C, strain PAC10, active compounds read low 0.985 | locus YJR075W, strain HOC1, active compounds read low 0.983 | locus YMR263W, strain SAP30, active compounds read low 0.991 | locus YNL153C, strain GIM3, active compounds read low 1.02 | locus YNL175C, strain NOP13, active compounds read low 1.01 | locus YNL197C, strain WHI3, active compounds read low 1 | locus YNL224C, strain SQS1, active compounds read low 0.997 | locus YNL322C, strain KRE1, active compounds read low 0.997 | locus YOR083W, strain WHI5 (second series), active compounds read low 0.992

From PubChem BioAssay AID1159580 (chemical genetic matrix, 2015)
